These results are taken from PubChem BioAssay.

The source made the active and inactive calls.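 The calls were made as follows, unless noted: active = visual image review flags a hit and inhibition of aggregation exceeds 20%; inconclusive = visual hit but inhibition at or below 20%; inactive = no hit on visual image review.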

The first test in a line: inhibitors of TNFa-induced NFkB p65 translocation, primary screen, imaging, HUVEC, MLSMR starter and 10KST1 sets (AID 438;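 active = inhibition above 20% together with a positive visual image hit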;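 also: compound added about 3h40 before a 20 min TNFalpha stimulation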;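 as to inhibition: signal is the nuclear over cytoplasmic p65 intensity ratio per well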). To be noted: HUVEC TNFa-induced p65 nuclear translocation; cell count: measured here: nuclei count (cytotoxicity indicator), at 2.08 µM; inhibition: at 2 µM, stronger effect = higher value, 0% TNFa-plus-vehicle, 100% no-TNFa wells.
As to `N#CC1=C(N)OC2=C(C(=O)CCC2)C1CCc1ccccc1` (stereo unspecified), the cell count came to 620 and the inhibition was 2.3% (inactive).
For `CC(=N\O)/C(CN(C)C)=N/O`, in that order: 593 and -2.4% (inactive).
As for `CCOC(=O)C1/C(=N\O)CC(C)(O)C(C(=O)OCC)C1c1ccc(N(C)C)cc1` (stereo unspecified), the inhibition was -1.5% (inactive) and the cell count stood at 497.
Taken in the same sequence, the figures for `CCOc1cc(C2Nc3ccccc3C(=O)N2c2ccccc2OC)ccc1O` (stereo unspecified) were -3.1% (inactive) and 587.
Taken in the same sequence, the figures for `CCOC(=O)C1=C(N)c2ccccc2CC1C(C)C` (stereo unspecified) were 9% (inactive) and 579.
For `CCOc1ccc2nc(SCC(=O)Nc3ncccn3)[nH]c2c1`, in that order: -3.6% (inactive) and 478.
With `O=C(CCN1C(=O)c2ccccc2C1=O)OCN1C(=O)c2ccccc2C1=O`, the inhibition was 2.7% (inactive) and the cell count turned out to be 490.
In the case of `CCOC(=O)Cc1nnc(Nc2cccc(O)c2)c2ccccc12`, the cell count came to 621 and the inhibition is -1.7% (inactive).
Taken in the same sequence, the figures for `Cc1cc(/C=N\O)c(C)n1-c1ccncc1` were 547 and -1.1% (inactive).
`Cc1ccc(NC(=O)CSC2=C(C#N)C(c3ccc4c(c3)OCO4)CC(=O)N2)cc1C` (stereo unspecified): the inhibition is 1.6% (inactive) and the cell count came to 636.
For `CC1(C2(O)CC(c3ccccc3)ON2)CCCCC1` (stereo unspecified), in that order: 1.7% (inactive) and 623.
As to `COc1ccc(Cn2c(N)c(C#N)c3nc4ccccc4nc32)cc1OC`, the cell count worked out at 497 and the inhibition is 2.3% (inactive).
Taken in the same sequence, the figures for `Cc1nnc(SCC(=O)N2CCC(C(N)=O)CC2)s1` were 423 and -2.2% (inactive).
Taken in the same sequence, the figures for `C=CCn1c(SCC(=O)c2ccccc2)nnc1-c1ccc2c(c1)OCO2` were 728 and -2.4% (inactive).
Taken in the same sequence, the figures for `CC(C)(C)c1ccc(O)c(N)c1` were 646 and -5.1% (inactive).
Consider `CC(=O)Nc1ccc(-c2cc3ccccc3o2)cc1`, for which the cell count was 572 and the inhibition is -3.8% (inactive).
As for `COC(=O)c1ccccc1NC(=O)CSc1nnc(-c2ccncc2)o1`, the cell count stood at 372 and the inhibition is -9.3% (inactive).
For the compound `Cc1c(C=NCCOCc2ccccc2)cnn1C`, the cell count stood at 579 and the inhibition is 0.8% (inactive).
Taken in the same sequence, the figures for `CCS(=O)(=O)CCn1c([N+](=O)[O-])cnc1C` were 637 and 5.5% (inactive).
Taken in the same sequence, the figures for `Cc1ccc(-n2c(N)c(C(N)=O)sc2=S)cc1` were 560 and -7.1% (inactive).
In the case of `CCN(CC)CCOC(=O)C1(c2ccc(OC)c(OC)c2)CCCC1`, the cell count came to 540 and the inhibition is -5.7% (inactive).
Taken in the same sequence, the figures for `CCN(CC)C(=O)c1sc2nc(-c3cccs3)cc(-c3cccs3)c2c1N` were 443 and -1.7% (inactive).
For the compound `COc1ccc(/C(O)=C2/C(=O)C(=O)N(CCN(C)C)C2c2ccccn2)cc1OC` (stereo unspecified), the inhibition is -2% (inactive) and the cell count was 485.
On to `CC1(C(=O)CSc2nc3ccccc3s2)CCC(=O)O1` (stereo unspecified), for which the cell count was determined as 609 and the inhibition is -11.4% (inactive).
`O=C(O)CC1Sc2nc3ccccc3n2C1=O` (stereo unspecified): the cell count turned out to be 532 and the inhibition is -9% (inactive).
Consider `CC(=O)Nc1ccc(Oc2ccc3nc(C)[nH]c3c2)cc1`, for which the inhibition is -6.8% (inactive) and the cell count was determined as 566.
With `CC(C)c1nc(NCC2CCCO2)c(C#N)c2c1COC(C)(C)C2` (stereo unspecified), the inhibition was -4.5% (inactive) and the cell count stood at 354.
Taken in the same sequence, the figures for `N#Cc1nc(COc2ccc(Br)cc2)oc1N1CCCC1` were -2.8% (inactive) and 482.
As to `CCCC1Cc2c(sc3ncnc(N)c23)CO1` (stereo unspecified), the inhibition is -5.3% (inactive) and the cell count worked out at 492.
Taken in the same sequence, the figures for `Cc1nc(Sc2cccn2C)c(C(F)(F)F)c(=O)[nH]1` were -4.5% (inactive) and 556.
With `COC(=O)c1cc(Br)c(=O)n(-c2nccs2)c1`, the cell count came out at 750 and the inhibition was -4.2% (inactive).
For `Cc1ccc(SCc2[nH]nc3c2C(c2ccc(C)o2)C(C#N)=C(N)O3)cc1` (stereo unspecified), in that order: 571 and -2.5% (inactive).
For `COc1cccc(C2C(C(=O)c3cc4ccccc4o3)=C(O)C(=O)N2CCN(C)C)c1OC` (stereo unspecified), in that order: 516 and -3.4% (inactive).
Taken in the same sequence, the figures for `Cc1cc(C)n(CC2CC(=O)N(c3ccc(Cl)c(Cl)c3)C2=O)n1` (stereo unspecified) were 566 and -4.3% (inactive).
Regarding `CN1CCN(c2nc3c(c(=O)n(C)c(=O)n3C)n2Cc2cccc3ccccc23)CC1`, the inhibition was 4.9% (inactive) and the cell count stood at 371.
For `CC(C)C(=O)N1CCN(c2nc(-c3ccccc3)c3c(c2C#N)CCCC3)CC1`, the cell count is 615 and the inhibition was -2.8% (inactive).
Taken in the same sequence, the figures for `CCSc1nc(O)c(C2OC(=O)c3c2ccc(OC)c3OC)c(=O)n1-c1ccccc1` (stereo unspecified) were 504 and 5.8% (inactive).
For `COc1cccc(NC(=O)CC2SC(=Nc3ccccc3)NC2=O)c1` (stereo unspecified), in that order: 593 and 2.2% (inactive).
Taken in the same sequence, the figures for `Cc1nnc(NCc2n[nH]c(=O)c3ccccc23)c2ccccc12` were 459 and -4.7% (inactive).

Another test can be described thus: reduction of polyQ htt aggregates in cells – imaging, exon1htt(103Q)mCFP cells, high-content imaging, primary screen (AID 483).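 Also: compound exposure lasted 3 days before fixation.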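 As to nuclei count: percent of the per-plate median nuclei count of sample wells.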 To be noted: exon1htt(103Q)mCFP cell line, aggregate imaging, at 2 µM; inhibition of aggregation: stronger effect = higher value; nuclei count: measured here: cell count, toxicity.
As for `N#CC1=C(N)OC2=C(C(=O)CCC2)C1CCc1ccccc1` (stereo unspecified), the nuclei count was 110% and the inhibition of aggregation is 21% (inactive).
With `CC(=N\O)/C(CN(C)C)=N/O`, the nuclei count is 86.5% and the inhibition of aggregation was -2.9% (inactive).
Taken in the same sequence, the figures for `CCOC(=O)C1/C(=N\O)CC(C)(O)C(C(=O)OCC)C1c1ccc(N(C)C)cc1` (stereo unspecified) were 106% and -7.6% (inactive).
As for `CCOc1cc(C2Nc3ccccc3C(=O)N2c2ccccc2OC)ccc1O` (stereo unspecified), the inhibition of aggregation was -2.3% (inactive) and the nuclei count turned out to be 100%.
In the case of `CCOC(=O)C1=C(N)c2ccccc2CC1C(C)C` (stereo unspecified), the nuclei count stood at 108% and the inhibition of aggregation is -22.6% (inactive).
For `CCOc1ccc2nc(SCC(=O)Nc3ncccn3)[nH]c2c1`, in that order: 111% and -10.2% (inactive).
As to `O=C(CCN1C(=O)c2ccccc2C1=O)OCN1C(=O)c2ccccc2C1=O`, the nuclei count worked out at 95.1% and the inhibition of aggregation was 10% (inactive).
For `CCOC(=O)Cc1nnc(Nc2cccc(O)c2)c2ccccc12`, in that order: 99.2% and -13.1% (inactive).
For `Cc1cc(/C=N\O)c(C)n1-c1ccncc1`, the nuclei count was determined as 92.6% and the inhibition of aggregation was 7.2% (inactive).
Taken in the same sequence, the figures for `Cc1ccc(NC(=O)CSC2=C(C#N)C(c3ccc4c(c3)OCO4)CC(=O)N2)cc1C` (stereo unspecified) were 122% and -10.3% (inactive).
Regarding `CC1(C2(O)CC(c3ccccc3)ON2)CCCCC1` (stereo unspecified), the inhibition of aggregation was 41.9% (inactive) and the nuclei count is 65.3%.
Consider `COc1ccc(Cn2c(N)c(C#N)c3nc4ccccc4nc32)cc1OC`, for which the inhibition of aggregation was 12.4% (inactive) and the nuclei count was found to be 100%.
On to `Cc1nnc(SCC(=O)N2CCC(C(N)=O)CC2)s1`, for which the inhibition of aggregation is -4.3% (inactive) and the nuclei count worked out at 87.6%.
For `C=CCn1c(SCC(=O)c2ccccc2)nnc1-c1ccc2c(c1)OCO2`, in that order: -1% (inactive) and 92.4%.
For `CC(C)(C)c1ccc(O)c(N)c1`, in that order: 18.9% (inactive) and 115%.
Taken in the same sequence, the figures for `CC(=O)Nc1ccc(-c2cc3ccccc3o2)cc1` were -5.2% (inactive) and 112%.
Take `COC(=O)c1ccccc1NC(=O)CSc1nnc(-c2ccncc2)o1`: the inhibition of aggregation is 3.1% (inactive) and the nuclei count turned out to be 99.2%.
For `Cc1c(C=NCCOCc2ccccc2)cnn1C`, in that order: -5.6% (inactive) and 102%.
Taken in the same sequence, the figures for `CCS(=O)(=O)CCn1c([N+](=O)[O-])cnc1C` were 9.6% (inactive) and 97.3%.
For `Cc1ccc(-n2c(N)c(C(N)=O)sc2=S)cc1`, in that order: -1.4% (inactive) and 104%.
Turning to `CCN(CC)CCOC(=O)C1(c2ccc(OC)c(OC)c2)CCCC1`, the nuclei count amounted to 96.9% and the inhibition of aggregation is -1% (inactive).
Turning to `CCN(CC)C(=O)c1sc2nc(-c3cccs3)cc(-c3cccs3)c2c1N`, the nuclei count was found to be 90% and the inhibition of aggregation is 0.6% (inactive).
In the case of `COc1ccc(/C(O)=C2/C(=O)C(=O)N(CCN(C)C)C2c2ccccn2)cc1OC` (stereo unspecified), the nuclei count is 100% and the inhibition of aggregation is -10.2% (inactive).
Taken in the same sequence, the figures for `CC1(C(=O)CSc2nc3ccccc3s2)CCC(=O)O1` (stereo unspecified) were 78.9% and -14.5% (inactive).
`O=C(O)CC1Sc2nc3ccccc3n2C1=O` (stereo unspecified): the nuclei count turned out to be 89% and the inhibition of aggregation was -11.5% (inactive).
In the case of `CC(=O)Nc1ccc(Oc2ccc3nc(C)[nH]c3c2)cc1`, the nuclei count was 95.6% and the inhibition of aggregation is 13% (inactive).
For `CC(C)c1nc(NCC2CCCO2)c(C#N)c2c1COC(C)(C)C2` (stereo unspecified), in that order: 86.9% and 6.9% (inactive).
For `N#Cc1nc(COc2ccc(Br)cc2)oc1N1CCCC1`, in that order: 111% and -13.8% (inactive).
For `CCCC1Cc2c(sc3ncnc(N)c23)CO1` (stereo unspecified), in that order: 80.5% and -8% (inactive).
On to `Cc1nc(Sc2cccn2C)c(C(F)(F)F)c(=O)[nH]1`, for which the nuclei count was 96.7% and the inhibition of aggregation is 4.3% (inactive).
Consider `COC(=O)c1cc(Br)c(=O)n(-c2nccs2)c1`, for which the nuclei count is 102% and the inhibition of aggregation is -14.3% (inactive).
For `Cc1ccc(SCc2[nH]nc3c2C(c2ccc(C)o2)C(C#N)=C(N)O3)cc1` (stereo unspecified), in that order: 62.4% and 15.4% (inactive).
With `COc1cccc(C2C(C(=O)c3cc4ccccc4o3)=C(O)C(=O)N2CCN(C)C)c1OC` (stereo unspecified), the nuclei count worked out at 87.3% and the inhibition of aggregation was 31% (inactive).
Turning to `Cc1cc(C)n(CC2CC(=O)N(c3ccc(Cl)c(Cl)c3)C2=O)n1` (stereo unspecified), the inhibition of aggregation is -16.2% (inactive) and the nuclei count is 104%.
For `CN1CCN(c2nc3c(c(=O)n(C)c(=O)n3C)n2Cc2cccc3ccccc23)CC1`, the inhibition of aggregation was 6.9% (inactive) and the nuclei count amounted to 109%.
As to `CC(C)C(=O)N1CCN(c2nc(-c3ccccc3)c3c(c2C#N)CCCC3)CC1`, the nuclei count was 89.1% and the inhibition of aggregation was 0.5% (inactive).
Take `CCSc1nc(O)c(C2OC(=O)c3c2ccc(OC)c3OC)c(=O)n1-c1ccccc1` (stereo unspecified): the nuclei count was 108% and the inhibition of aggregation is -6.1% (inactive).
For `COc1cccc(NC(=O)CC2SC(=Nc3ccccc3)NC2=O)c1` (stereo unspecified), the nuclei count was 84.1% and the inhibition of aggregation is 32.9% (inactive).
Taken in the same sequence, the figures for `Cc1nnc(NCc2n[nH]c(=O)c3ccccc23)c2ccccc12` were 51.5% and -19.6% (inactive).
